# Experiments:
# Details in all cases: concentration: 1 μM,replicates: in singlicate; n = 1
# [1] = system: PRKD3
# [2] = system: PRKG1
# [3] = system: PRKG2
# [4] = system: T1, PRKR
# T1 construct: gene EIF2AK2
# [5] = system: PRKX
# [6] = system: PRP4
# [7] = system: T2, PYK2
# T2 construct: gene PTK2B
# [8] = system: QSK
# [9] = system: RAF1
# [10] = system: RET
# [11] = system: RIOK1
# [12] = system: RIOK2
# [13] = system: RIOK3
# [14] = system: RIPK1
# [15] = system: RIPK2
# [16] = system: RIPK4
# [17] = system: RIPK5
# [18] = system: ROCK1
# [19] = system: ROCK2
# [20] = system: ROS1
# 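Further: KINOMEscan kinase panel screen.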
SMILES,%Inh [1] [%],%Inh [2] [%],%Inh [3] [%],%Inh [4] [%],%Inh [5] [%],%Inh [6] [%],%Inh [7] [%],%Inh [8] [%],%Inh [9] [%],%Inh [10] [%],%Inh [11] [%],%Inh [12] [%],%Inh [13] [%],%Inh [14] [%],%Inh [15] [%],%Inh [16] [%],%Inh [17] [%],%Inh [18] [%],%Inh [19] [%],%Inh [20] [%]
C[C@@H](Oc1cc(-n2cnc3cc(-c4ccncc4)ccc32)sc1C(N)=O)c1ccccc1Cl [GSK479719],16,3,2,0,2,14,13,9,13,36,94.1,9,100,0,17,8,37,3,49,8
Cn1ccc2ncnc(Oc3ccc(NC(=O)Nc4cncc(C(F)(F)F)c4)c(Cl)c3)c21,0,0,0,0,0,6,2,0,100,100,0,29,19,0,9,0,0,0,0,0
O=C(Nc1ccccc1)c1cccc(Oc2ccc3nccn3n2)c1,1,2,0,0,70,0,0,0,78,0,0,11,8,15,0,26,0,34,0,0
COc1ccc(Nc2nccc(N3CCC(NC(=O)c4cccc(C#N)c4)C3)n2)cc1 (centres unmarked) [GSK1379730],0,12,15,0,0,9,18,2,0,28,34,0,5,0,0,0,0,25,14,23
CSc1nccc(-c2c(-c3ccc(F)cc3)ncn2CCCN2CCOCC2)n1.Cl [SB-217146],0,0,0,0,0,0,5,5,0,2,0,0,0,0,0,3,33,40,10,0
CCOC(=O)N1CCC(n2cnc(-c3ccc(F)cc3)c2-c2ccnc(N)n2)CC1 [SB-219952],0,40,26,0,8,0,10,0,0,30,51,24,35,18,34,64,5,45,12,15
CC(C)S(=O)(=O)N1CCN(Cc2ccc3c(c2)nc(NC(=O)c2ccsc2)n3C[C@H](O)c2ccccc2)CC1 [GW635815],0,23,18,0,16,10,38,3,6,44,36,33,25,20,4,7,0,66,63,20
CC(=O)c1c(-c2ccncc2)[nH]c(-c2ccncc2)c1C [GW493036],100,75,73,0,0,22,0,0,41,26,17,14,0,0,14,0,0,46,27,0
Cn1ccc2ncnc(Oc3ccc(NC(=O)Nc4cc(C(C)(C)C)on4)c(Cl)c3)c21,0,0,33,0,17,23,16,0,78,100,2,29,1,15,83,12,11,3,0,46
Cc1nnc(-c2ccc3occ(-c4ccc(S(C)=O)cc4)c3n2)o1 (centres unmarked),0,0,0,56,0,16,2,0,14,0,0,0,7,0,0,0,0,0,0,0
CN1CCN(CCNc2nc3cc(Oc4ccc(NC(=O)Nc5cc(C(F)(F)F)ccc5F)cc4)ccc3[nH]2)CC1.Cl.Cl [GW768504],0,2,0,24,0,0,18,0,75,99.9,0,0,8,2,1,0,3,48,0,16
Cl.Cl.NC[C@H](CC1CCCCC1)NC(=O)c1ccc(-c2ccnc3[nH]ccc23)s1 [GSK1581428],96.2,99.9,99.2,13,97.9,81,41,9,0,38,100,45,90.1,0,0,0,0,100,98.9,26
Cc1ccc(CC(=O)N2CCc3cc(-c4cn(C)c5ncnc(N)c45)ccc32)cc1 [GSK2634758],0,4,12,7,12,20,0,0,7,7,25,0,0,100,76,0,62,0,21,9
Cc1cccc(-c2nc(Nc3ccncc3)c3sccc3n2)n1 [GW869641],90.7,7,14,54,0,0,20,24,4,31,35,42,28,0,62,42,25,27,38,21
Cc1ccc2c(-c3ccnc(Nc4ccc(C(F)(F)F)cc4)n3)cnn2n1 [GW819776],0,8,0,0,0,0,16,14,15,0,17,84,22,29,17,10,27,54,0,41
CCN1CCN(CCCC(=O)Nc2n[nH]c3nc(-c4ccc(O)cc4)c(Br)cc23)CC1 [SB-731579],0,3,6,0,0,0,0,50,17,23,39,0,9,0,0,27,0,10,0,8
COc1cc2c(Nc3ccc(NC(=O)c4ccccc4)cc3)ncnc2cc1OCCCN1CCOCC1 [GSK301329],0,0,21,0,22,0,0,18,1,79,26,14,21,0,55,0,2,1,0,3
O=C(NCC1CC1)c1ccc(-c2cc(C(=O)NC3CC3)ccc2F)cc1 [GW810445],0,0,0,0,0,16,0,0,0,4,1,0,0,0,0,0,0,58,9,0
C[C@@H]1CCN(C(=O)N2CCCC2)C[C@@H]1N(C)c1ncnc2[nH]ccc12,26,29,13,0,0,0,0,0,10,41,0,0,2,0,0,13,24,43,67,23

SMILES,%Inh [1] [%],%Inh [2] [%],%Inh [3] [%],%Inh [4] [%],%Inh [5] [%],%Inh [6] [%],%Inh [7] [%],%Inh [8] [%],%Inh [9] [%],%Inh [10] [%],%Inh [11] [%],%Inh [12] [%],%Inh [13] [%],%Inh [14] [%],%Inh [15] [%],%Inh [16] [%],%Inh [17] [%],%Inh [18] [%],%Inh [19] [%],%Inh [20] [%]
Cn1ccc2ncnc(Oc3ccc(NC(=O)Nc4cccc(C(F)(F)F)c4)c(Cl)c3)c21,9,0,7,0,0,5,6,0,80,100,6,2,41,6,43,0,11,0,26,12
Cc1cccc2c(-c3ccncc3)c(-c3ccc(F)cc3)nn12.Cl [GW461487],0,9,8,0,3,7,22,15,11,18,0,100,0,0,48,0,0,18,12,0
O=C(NOCC1CC1)c1cc(Br)c(F)c(F)c1Nc1ccc(I)cc1Cl,0,0,0,0,0,32,0,0,0,6,0,0,0,0,0,0,0,0,0,0
CNC(=O)c1ccccc1Nc1nc(Nc2cccc(CS(C)(=O)=O)c2)ncc1C.O=CO [GSK1520489],13,0,8,28,0,82,99.5,22,2,100,97.9,89,91.8,21,30,98,65,89,75,90
COc1cccc(OC)c1C(=O)Nc1cccc(-c2nn3ccccc3c2-c2ccnc(Nc3cccc(F)c3)n2)c1 [GSK361065],2,11,0,0,0,0,8,0,29,90.1,43,2,19,17,38,9,32,0,14,4
CN(c1cccc(CNc2nc(Nc3ccc4c(c3)CC(=O)N4)ncc2C(F)(F)F)c1)S(C)(=O)=O,28,0,0,0,0,0,71,0,0,85,78,19,70,3,0,0,16,0,17,89
O=C(Nc1cccc(Oc2ccc3nccn3n2)c1)Nc1cccc(C(F)(F)F)c1,20,6,0,0,0,11,3,14,90,86,0,0,0,5,12,0,0,3,0,0
C[C@@H](Oc1cc(-n2cnc3ccc(-c4ccncc4)cc32)sc1C(N)=O)c1ccccc1Cl [GSK483724],27,0,0,0,33,23,0,0,11,22,93,70,73,40,26,0,3,23,19,42
COc1cc2nccc(Nc3ccc(Oc4ccccc4)cc3)c2cc1OC.Cl [GI261656],6,0,0,0,0,48,0,3,11,23,11,0,4,6,98.3,3,50,16,29,27
COc1cc(Nc2nccc(N3CCC(NC(=O)c4cccc(C#N)c4)C3)n2)cc(OC)c1OC (centres unmarked) [GSK1379751],0,0,0,0,0,54,0,0,26,14,90.2,0,89,0,25,32,0,10,35,9
N#Cc1cccc(C(=O)NC2CCN(c3ccnc(Nc4ccc(F)cc4)n3)C2)c1 (centres unmarked) [GSK1379708],0,1,0,0,14,29,3,0,2,18,24,0,0,0,0,6,0,0,0,13
c1ccc(Oc2ccc(Nc3ccnc4ccc(-c5ccccn5)cc34)cc2)cc1 [GW407034],33,0,0,0,12,4,0,14,19,6,16,5,0,0,95.7,16,31,11,0,10
Cn1ccc2ncnc(Oc3ccc(NC(=O)Nc4cnn(C(C)(C)C)c4)c(Cl)c3)c21,4,9,0,17,3,0,0,0,44,100,4,29,0,12,40,0,0,6,0,0
CCn1c(-c2nonc2N)nc2cncc(Br)c21 [SB-738004],0,0,92.1,36,0,27,0,0,10,26,19,3,17,27,11,58,1,99.7,99.6,7
COc1cc2ncn(-c3cc(OCC4CCCCC4)c(C(N)=O)s3)c2cc1OC [GSK204559],2,9,0,0,10,0,0,12,9,17,90,5,67,2,0,0,0,0,0,9
COc1cccc(C2=C(Nc3cccc(Cl)c3)C(=O)NC2=O)c1 [SB-341556],6,0,11,11,21,25,16,3,11,37,41,14,1,0,0,4,16,0,0,0
Cc1ccc(Nc2ccnc(Nc3ccc4c(c3)CS(=O)(=O)C4)n2)cc1O.Cl [GW579362],87,0,0,47,0,84,83,9,42,100,99.8,66,95.7,25,93.6,98.6,89,48,50,81
Cl.Nc1n[nH]c2cc(-c3ccccn3)ccc12 [GSK2189892],0,0,0,0,13,24,0,0,6,2,47,0,24,0,0,4,6,0,5,12
